Bioassay records from PubChem BioAssay.
KB-3-1 cytotox: qHTS assay for MDR1-selective chemotherapeutics: Primary screen using the parental adenocarcinoma cell KB-3-1; KB-3-1 viability, CellTiter-Glo ATP luminescence, 72 h; Potency, µM (series often up to 46.1 µM), most hits filed as cytotoxic; 400,000 compounds, 1.4% hits; AID 1347075, 2019; also: % is scaled to controls: 0 for no effect and ±100 for the full control effect; nearly all actives have a fitted effect of over 60% in size
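Using CellTiter-Glo luminescence, growth of non-resistant KB-3-1 adenocarcinoma cells is assessed 72 h after pin-tool compound addition at 37 °C. Normalized responses across the concentration series yield fitted curves.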
SW480 rereplic: A quantitative high throughput screen for small molecules that induce DNA re-replication in SW480 colon adenocarcinoma cells; 340,000 compounds, 1.8% hits; SW480 DNA re-replication, Hoechst DNA content imaging, 48 h; AID 624297, 2012; Potency, µM (titrated, usually from 46.1 µM), without a hit: top-dose re-replication activation, actives largely listed as activators; also: % of control where 0% means no effect; nearly all actives have a fitted effect of over 55% in size
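Quantitative HTS format with DMSO vehicle controls; 48 hr drug incubation at 37 C, then 40 min Hoechst staining and scanning imager measurement at 405 nm excitation.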
KB-V1 cytotox: qHTS assay for MDR1-selective chemotherapeutics: Primary screen using the drug-selected MDR subline cells KB-V1; 400,000 compounds, 3.4% hits; KB-V1 MDR cells viability, CellTiter-Glo, 72 h; Potency, µM (series often up to 46.1 µM), usual class: cytotoxic; also: % is scaled to controls: 0 for no effect and ±100 for the full control effect; nearly all actives have a fitted effect of over 60% in size
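In this primary screen, KB-V1 cells overexpressing P-gp are incubated with library compounds (lowest to highest concentration) for 72 h at 37 degrees C before a luminescent ATP viability read.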
HT1080 IDH1KD tx: qHTS for induction of synthetic lethality in tumor cells producing 2HG: qHTS for the HT-1080-IDH1KD cell line. HT-1080 IDH1 knockdown viability, ATP luminescence, 48 h. Potency, µM (doses to about 46.1 µM), for the others: at the highest dose activity, negative = toxicity, hits mostly cytotoxic. 360,000 compounds, 2% hits;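 also: 0% = DMSO wells and -100% = cell-free medium wells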
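CellTiter-Glo luminescence after 48 h compound exposure at 37 degrees C of IDH1-knockdown HT-1080 cells in 5% FBS RPMI. %Activity scaled between DMSO wells and cell-free media wells, with curves fitted and assigned curve classes.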
MCF10A rereplic: A quantitative high throughput screen for small molecules that induce DNA re-replication in MCF 10a normal breast cells | Potency, µM (top dose mostly 46.1 µM), without a hit: top-dose activity, positive = re-replication, hits mostly activators | 350,000 compounds, 2.9% hits | MCF 10A DNA re-replication, Hoechst nuclear intensity, 48 h; also: % of control where 0% means no effect; nearly all actives have a fitted effect of over 50% in size
HT1080NT lethal: qHTS for induction of synthetic lethality in tumor cells producing 2HG: qHTS for the HT-1080-NT fibrosarcoma cell line | HT-1080-NT fibrosarcoma viability, CellTiter-Glo ATP luminescence, 48 h | Potency, µM (top dose mostly 46.1 µM), inactives show at the highest dose activity, negative = less viability, hits mostly cytotoxic | 360,000 compounds, 1.6% hits;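 also: NT is the 2HG producing partner of a matched IDH1 knockdown line; 0% = DMSO-treated cells and -100% = media-only wells without cells; nearly all actives have a fitted effect of over 55% in size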
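Luminescent CellTiter-Glo readout after 48 hours of compound exposure at 37 degrees C defined viability of HT-1080-NT cells. Activity was normalized to DMSO wells and cell-free media wells; concentration-response curves were fitted and assigned curve classes.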
* marks the source's active call; other numbers are inactive results; i = inactive; ? = inconclusive; / = not tested or not shown; [ ] = remark or other dose. The list is not random: actives were taken first. Their share in the collection is about 7.9%. Calls follow the shape of the dose curve; as a rule, active = well fitted curve in the direction sought with a large enough effect; inconclusive = small, poorly fitted or top-dose-only effect, or another doubt; inactive = no such curve, though single readings can be large; an effect the other way counts as inactive or inconclusive. Potency is read from the fitted curve at half-maximal effect.

SMILES	KB-3-1 cytotox	SW480 rereplic	KB-V1 cytotox	HT1080 IDH1KD tx	MCF10A rereplic	HT1080NT lethal
O=C(CSc1nncn1-c1ccccc1F)NC1CCCCC1	i	-3.4%	20.6µM*	2.8%	-1.9%	-1.9%
O=C1Cc2ccccc2C(c2ccc(Cl)cc2)N1 (centres undefined)	i	-2.2%	i	-22.6%	?	-8.3%
Cc1cccc(/C=N/Nc2cc(N3CCOCC3)nc(N3CCOCC3)n2)c1	?	2.06µM*	14.6µM*	?	?	?
Cc1ccc(NC(=O)CCS(=O)(=O)c2ccc3nc(C)sc3c2)c(C)c1	i	/	i	/	/	/
N#Cc1cccc(CN2CCC(=O)N([C@H](CO)Cc3ccccc3)CC2)c1	i	-0.1%	i	12.6%	-12.3%	4.5%
Cc1nc(Sc2ccc(Br)cc2)c(C#N)c(C)c1[N+](=O)[O-]	?	18.4%	?	?	20.6µM*	?
CC(CC=O)CCCC(C)(C)O (centres undefined)	/	-1.4%	/	/	0.2%	/
Oc1ccccc1/C=N/NC(=S)NC1CC2C=CC1C2 (centres undefined)	?	25.7%	i	?	10.3µM*	?
Cc1ccc(-c2nnc(SCC(=O)N/N=C/c3c(C)nn(-c4ccccc4)c3C)n2-c2ccc(C)cc2)cc1	?	3.9%	20.6µM*	-26.4%	-0.8%	-24.4%
CC(C)C(=O)Nc1cccc(C(=O)OCC(=O)c2ccc(Cl)cc2Cl)c1	i	2.9%	14.6µM*	0.0%	10.0%	-0.5%
CC(Nc1nc(-c2ccccc2)nc2ccccc12)c1ccccc1 (centres undefined)	?	-0.5%	i	-17.5%	?	?
CC1(C)CC(N2CCCCC2)=CC(=[N+]2CCCCC2)C1	5.8µM*	-9.0%	i	?	24.3%	4.11µM*
NC(=O)CC(NC(=O)c1ccc(Cl)cc1)C(=O)NCCc1ccc(S(N)(=O)=O)cc1 (centres undefined)	i	17.5%	i	6.0%	?	7.0%
COc1ccc(N2C(=O)c3ccccc3NC(=O)C2C(=O)NCc2ccco2)cc1 (centres undefined)	i	/	i	3.9%	/	11.1%
O=C(CN1CCOCC1)N1CCc2ccccc2C(c2ccccc2)C1 (centres undefined)	i	-6.1%	i	3.2%	-1.6%	2.5%
CCn1nc(C)c(CCN(C)C(=O)Nc2cccc(Cl)c2C)c1C	i	/	i	/	/	/
O=C(CCS(=O)(=O)c1cc2c(cc1Cl)NC(=O)CO2)NCCc1ccc(Cl)cc1	i	/	i	/	/	/
COc1ccc(N(Cc2cc(=O)[nH]c3ccccc23)C(=O)CCl)cc1	?	3.26µM*	?	23.1µM*	?	3.26µM*
CCCOc1ccc(CC(=O)NCCc2ccccc2)cc1OC	i	?	i	-1.9%	?	-3.0%
O=C1c2c(-c3ccc(Br)cc3)noc2CCN1Cc1cn(Cc2ccccc2)nn1	i	/	?	?	/	?
CNS(=O)(=O)c1ccc(CNC[C@H]2O[C@@H](n3ccc(N)nc3=O)[C@H](O)[C@@H]2O)cc1	i	/	i	-0.7%	/	-1.7%
O=C(NCc1ccc2c(c1)OCO2)c1nc(S(=O)(=O)Cc2ccccc2F)ncc1Cl	i	10.5%	i	?	-9.3%	16.4µM*
CCCSc1ccc2nc(-c3ccccc3)cn2c1	18.4µM*	/	20.6µM*	11.6µM*	?	11.6µM*
CC1=NN(C(=O)Cn2nc([N+](=O)[O-])cc2C)C(O)(C(F)(F)F)C1 (centres undefined)	i	-0.7%	i	12.7%	2.3%	12.0%
Cn1ncc2ccc(-c3ccc4ncnc(NCc5cccs5)c4c3)cc21	?	/	i	/	/	/
SMILES	KB-3-1 cytotox	SW480 rereplic	KB-V1 cytotox	HT1080 IDH1KD tx	MCF10A rereplic	HT1080NT lethal
CCc1cc2c(=O)c(-c3ccc4c(c3)OCCO4)coc2cc1OS(C)(=O)=O	?	9.2µM*	?	?	10.9%	-28.4%
CCOC(=O)CSc1cccc2cccnc12	?	6.51µM*	23.1µM*	?	20.4%	-27.5%
COc1cccc(CNC(=O)CCCn2nc(C)c3sc4ccccc4c3c2=O)c1	i	/	i	/	/	/
C=CCn1c2ccccc2c(=O)c2cc(C#CC3(O)CCCCC3)ccc21	?	9.2µM*	i	-26.8%	?	?
CN1CCN(c2cccc(Nc3nn4c(=O)c5ccc(C(F)(F)F)cc5nc4s3)c2)CC1	i	/	i	/	/	/
CC(C)(C)n1cnc2cc(NCc3cccs3)ccc21	i	-2.5%	?	2.8%	2.3%	2.1%
CCCN1CCc2c(sc(NC(=O)CCS(=O)(=O)c3ccccc3)c2C(N)=O)C1	/	18.4µM*	/	-3.3%	20.6µM*	0.0%
O=C(Nn1c(COc2ccccc2)nc2ccccc2c1=O)C(Cl)(Cl)Cl	i	18.4µM*	i	-7.8%	?	0.2%
O=C(NNc1ccccc1[N+](=O)[O-])Nc1ccccc1	i	-0.7%	i	-2.4%	1.3%	0.7%
COc1cccc(NC(=O)c2ccccc2Oc2ccccc2)c1	i	-21.7%	i	10.2%	-0.6%	10.9%
Cn1ccnc1C(=O)c1cc(SCC(=O)NCc2ccccc2)nc2ccccc12	?	?	?	?	14.6µM*	10.3µM*
O=C(Nc1cccc(Cl)c1)Nc1csc([N+](=O)[O-])c1	?	?	?	7.31µM*	?	20.6µM*
CCCCNC(=O)C1(C)CCCCN1Cc1ccc(OCc2ccccc2)cc1 (centres undefined)	?	/	14.6µM*	?	/	?
CCN(CC)C(=O)C1=C(C)N(CCCN2CCCC2=O)C(=O)C(CC(=O)NC2CCCCC2)C1 (centres undefined)	i	/	i	-1.8%	/	0.8%
